Measurements published in the GenesisPotency data set.
Out of some 290,000 compounds screened, about 3,000 (1%) were called active. Rule as the data show it: active = inhibition mostly above about 36% (no sharp cut-off); inactive = mostly below about 34%. The entries come from a sample that favours actives as a whole.

Molecular target: T1, Nucleotide-binding oligomerization domain-containing protein 1, Homo sapiens (UniProt Q9Y239)
T1 sequence (whole entry): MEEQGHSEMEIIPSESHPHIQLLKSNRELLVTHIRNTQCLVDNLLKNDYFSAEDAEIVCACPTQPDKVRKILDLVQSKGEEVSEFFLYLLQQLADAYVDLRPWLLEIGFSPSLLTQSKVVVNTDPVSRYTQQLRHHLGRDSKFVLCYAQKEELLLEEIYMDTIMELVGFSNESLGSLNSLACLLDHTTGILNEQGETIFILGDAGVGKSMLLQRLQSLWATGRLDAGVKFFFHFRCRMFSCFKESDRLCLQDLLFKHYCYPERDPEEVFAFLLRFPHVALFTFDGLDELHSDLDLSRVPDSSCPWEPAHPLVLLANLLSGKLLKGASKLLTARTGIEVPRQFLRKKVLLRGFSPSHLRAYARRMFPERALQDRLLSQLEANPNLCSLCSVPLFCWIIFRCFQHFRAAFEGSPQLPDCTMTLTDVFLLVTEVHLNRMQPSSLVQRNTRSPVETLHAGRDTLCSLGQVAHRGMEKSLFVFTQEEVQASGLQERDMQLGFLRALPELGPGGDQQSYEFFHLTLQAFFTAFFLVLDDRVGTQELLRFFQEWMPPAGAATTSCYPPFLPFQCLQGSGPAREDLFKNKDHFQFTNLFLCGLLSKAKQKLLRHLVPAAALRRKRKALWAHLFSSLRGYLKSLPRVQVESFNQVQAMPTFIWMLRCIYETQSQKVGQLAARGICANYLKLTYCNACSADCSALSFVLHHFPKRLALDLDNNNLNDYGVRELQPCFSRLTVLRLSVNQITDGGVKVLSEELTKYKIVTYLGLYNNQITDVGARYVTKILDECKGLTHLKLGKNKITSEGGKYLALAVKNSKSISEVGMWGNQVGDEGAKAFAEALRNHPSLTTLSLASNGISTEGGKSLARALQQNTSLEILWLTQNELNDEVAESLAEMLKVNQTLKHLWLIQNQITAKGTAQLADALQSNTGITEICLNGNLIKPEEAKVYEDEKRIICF
Test: NOD1 signaling inhibitors, primary screen, cell-based, luminescence, uHTS (AID 1578)

SMILES	outcome
O=c1cc(C(F)(F)F)nc(SCc2cccc3ccccc23)[nH]1	active
COc1ccc(-c2csc(NC(=O)c3ccccc3NS(=O)(=O)c3ccc(C)cc3)n2)cc1	active
O=C(Nc1cc(S(=O)(=O)Nc2ccccc2Cl)ccc1O)c1cc2c(s1)CCCC2	active
O=C(Nc1ccc(Oc2ccccc2)cc1)C1CCN(c2c3c(nc4ncnn24)CCC3)CC1	active
Cn1c(/C=C/c2ccc(Cl)cc2Cl)c([N+](=O)[O-])c(=O)n(C)c1=O	active
O=[N+]([O-])c1cc(Cl)c(O)c2ncccc12	active
Br.CCCCCCCCn1c2c(c(=N)c3ccccc31)CCC2	active
COc1ccccc1-c1cc(C(F)(F)F)nc(S(C)(=O)=O)n1	active
Cc1cc(C(=O)N/N=C/c2cc(Br)ccc2OC(=O)c2ccccc2)n[nH]1	active
c1ccc2c(c1)ncn2-c1ccc(-c2ccnc(-c3ccncc3)n2)cc1	active
CN(C)/C=C/c1c([N+](=O)[O-])c2ccc(O)cc2n1-c1ccccc1	active
Cn1cnnc1Sc1ccc(/C=C/C(=O)c2ccc(O)cc2)cc1[N+](=O)[O-]	active
O=C(CCCc1nc(-c2ccc(Cl)cc2)no1)NC1CCCC1	active
CCc1ccc(CN(C)C(=O)c2cc(COc3cccc4cnccc34)on2)cc1	active
COc1ccccc1NC(=O)c1cc2cc(Br)ccc2cc1O	active
COc1ccc(-n2nnnc2S(=O)(=O)CC(=O)N2CCCCC2)cc1	active
CC(=O)c1cn(CCOc2cc(C)ccc2C)c2ccccc12	active
Oc1ccc(CCNc2ncnc3ccc(Cl)cc23)cc1	active
O=c1cc(CSc2nnc(-c3cccs3)n2Cc2ccccc2)nc2sc3ccccc3n12	active
COc1ccc(-c2cc3nc(CCl)[nH]c(=O)c3s2)cc1	active
CC(C)(C)c1ccc(-c2noc(CCC(=O)Nc3cccnc3)n2)cc1	active
Cc1ccc(NC(=O)O/N=C/c2c(C)nn(C(C)(C)C)c2C)cc1Cl	active
O=C(N/N=C/c1ccccn1)c1cc(-c2ccc(Br)cc2)nc2ccccc12	active
COc1ccc2c(c1)c(C(C)=O)c(C)n2CCc1ccccc1	active
Cc1cc(C(=O)NC2CCCc3c2cnn3-c2ccc(C(C)(C)C)cc2)nn1C (stereo not drawn)	active
COc1ccc(OC)c(CCNC(=O)C(C)n2nc(C)c3c(C)n(-c4ccc(C)cc4)nc3c2=O)c1 (stereo not drawn)	active
COc1cccc(N2CCN(c3ncnc4c3[nH]c3ccccc34)CC2C)c1 (stereo not drawn)	active

SMILES	outcome
COc1ccc(C)cc1NC(=O)c1ccccc1NS(=O)(=O)c1ccc(Cl)s1	active
O=C(CN1C(=O)c2ccccc2S1(=O)=O)c1ccc2c(c1)OCCO2	active
CC(=C/c1ccccc1)/C=N/n1c(-c2ccncc2)n[nH]c1=S	active
Cc1ccc2[nH]c3c(N4CCc5ccccc5C4)ncnc3c2c1	active
CN(CC1CCCO1)S(=O)(=O)c1ccc(C(=O)Nc2nc3cc4c(cc3s2)OCO4)cc1 (stereo not drawn)	active
COc1cccc(C(=O)c2sc(NC(C)C)nc2N)c1	active
COc1cc(Nc2nc3ccccc3nc2NS(=O)(=O)c2ccc([N+](=O)[O-])cc2)cc(OC)c1OC	active
COC(=O)C1CCCCN1C(=O)c1cc(COc2cccc3cnccc23)on1 (stereo not drawn)	active
Cc1ccc(OCC(=O)c2cc(C)n(Cc3cccs3)c2C)c([N+](=O)[O-])n1	active
CCc1ccc(-c2nc(CSCC(=O)N3CCN(c4ccccn4)CC3)c(C)o2)cc1	active
Nc1ncc(Br)cc1S(=O)(=O)Nc1cc(C(F)(F)F)cc(C(F)(F)F)c1	active
O=C(Nc1nnc(-c2ccc(F)cc2)o1)c1cc(Cl)sc1Cl	active
O=C(Nc1nnc(SCc2c(Cl)cccc2Cl)s1)c1cccc([N+](=O)[O-])c1	active
O=C(N/N=C/c1ccccn1)c1cc(-c2ccc(Cl)cc2)nc2ccccc12	active
COc1cc(C(=O)N/N=C(\c2ccccc2)c2ccccn2)cc(OC)c1OC	active
COc1ccc(-c2cc(N)n(S(=O)(=O)c3c(F)c(F)c(F)c(F)c3F)n2)cc1OC	active
Cc1c(C(=O)Nc2nc3ccccc3[nH]2)oc2ccc(Br)cc12	active
CCCCN(CC)S(=O)(=O)c1ccc(C(=O)Nc2nnc(-c3cccs3)o2)cc1	active
COc1cc(SC)ccc1C(=O)Nc1nc2ccccc2[nH]1	active
O=C(/C=C/c1ccc2c(c1)OCO2)Nc1nc(-c2ccccc2)cs1	active
COc1ccc(-c2cc(=O)oc3c(C)c(O)ccc23)cc1	active
CCOC(=O)c1sc(N2C(=O)C(O)=C(C(=O)c3ccco3)C2c2ccco2)nc1C (stereo not drawn)	active
C(=N\Nc1nc2ccccc2s1)/c1ccccn1	active
N=C1S/C(=C\c2ccc(-c3cccc(Cl)c3)o2)C(=O)N1c1nccs1	active
CCC(=O)Nc1cccc(C(=O)/C=C/c2cc(Br)ccc2OC)c1	active
O=[N+]([O-])c1ccc(NC(=S)NCCc2ccc(Cl)cc2)cc1	active
